# Measured values as given in PubChem BioAssay AID1508600 (Functional Genomics Laboratory (NCATS/FGL), 2020).
# Out of some 53,000 sequences screened, about 3,700 (7%) were called active.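 Rule for the calls: active = gene knockdowns whose robust z-score for IL-1 alpha signal is at least 2 or at most -2, so actives lie on both sides; inactive = the rest.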 This excerpt belongs to a sample that is enriched for actives.
# Assay: Components of the Cytosolic LPS Sensing Pathway: Gene Identification via Genome-wide siRNA Screen;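 note: robust z of the log signal after scaling to non-targeting control siRNA wells of the plate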
# Conditions: RAW264.7 macrophages, IL-1a HTRF, actives lie on both sides, screened at 100 nM (by protocol), cells primed 5 h with Pam3CSK4 first
# Summary of the method: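 Knockdown: 100 nM siRNA, 48h, RAW264.7. Stimulation: Pam3CSK4 5 h, then LipidA via TransIT-TKO 24 h. Output: supernatant IL-1a HTRF, negative-control-normalized, log robust z-score; viability by CellTiter-Glo.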
row,Sequence,z-score
1,GCCAAUGCAGGGUAAGUACTT against Tmtc2,-2.83 (active)
2,GGAUGUGCUCUGUGAAUGCTT against Pgf,0.533 (inactive)
3,GGACCACUUUUUCAGACUCTT against Ralgapa1,0.945 (inactive)
4,GCUGUUCAAUUUGAUUACUTT against Dapp1,1.77 (inactive)
5,GCUGUGGUACAACCACAUUTT against Lrrc8a,-0.244 (inactive)
6,CCUGAAAGAUAACAAGUGGTT against Rnls,0.0112 (inactive)
7,CCAGUGAUUAUCUUUAAUGTT against Slc9c1,-0.435 (inactive)
8,GGCCAAACAAGACCCAUCUTT against Ppil2,-0.621 (inactive)
9,CCUCUUCAACAAACAAGCATT against Zscan22,-0.379 (inactive)
10,GCCAGGUGUGGUGACUCAUTT against Tprkb,0.584 (inactive)
11,GCUCUGACCAUCCUUAGCUTT against Olfr938,-2.62 (active)
12,CCGCGUGUGCUCCUUUUUGTT against Zcchc3,-0.627 (inactive)
13,GGAGCUUUUUAUGUUUUAGTT against Fam177a,1.93 (inactive)
14,GGGAAGUUCAGUUCAAUACTT against Hps4,1.11 (inactive)
15,GGCACAGAAGAAUGAGAGATT against Schip1,0.217 (inactive)
16,GCUUGUUCGGGAAUCUUAUTT against Olfr292,0.116 (inactive)
17,CCAAAUGAGGCUACCACAATT against Socs7,-0.0785 (inactive)
18,GGAGAAUCAUGUGAGCCUGTT against Tph1,-0.0851 (inactive)
19,GGUUGCUCAGAUUCAGAAUTT against Isy1,-1.53 (inactive)
20,GGAUCAACGAGGUAAAGUCTT against Itga8,0.101 (inactive)
21,GGUACCUUCAUCUUGGUGGTT against Olfr699,-0.017 (inactive)
22,GCAAUGGAACCACCUCUGATT against Zic5,1.41 (inactive)
23,GGAGACUACUUUGUGUUUUTT against Ermp1,0.933 (inactive)

row,Sequence,z-score
1,GGAGAACACAGGUGGACUUTT against Ppy,0.125 (inactive)
2,GCUACUAAACAAGCCGGCATT against Msl1,0.341 (inactive)
3,GGACAGACAAAUACAAGAGTT against Tmco1,0.428 (inactive)
4,GGGAAAGAGAAAUUUAAAGTT against Kcne4,1.3 (inactive)
5,CCAAUUCGUGUUAAGGAACTT against Riox2,0.212 (inactive)
6,GCAAGAAGUAAUCAACUUUTT against Cnot9,-0.997 (inactive)
7,GGAGCUGAGCAGUGAUGAATT against Snx29,-2.08 (active)
8,GCAGAAGUCGAGCUAUGUUTT against Zfp365,-1.21 (inactive)
9,GGUUGGAUUAUUAGGAAUUTT against Dnah5,0.0387 (inactive)
10,GGCUAACCGAAGCCAUCCUTT against Tceal9,0.969 (inactive)
11,CCAAGCCUUAAUAAGUCAATT against Ccp110,-2.52 (active)
12,CCGGUAUUACAACAAGUACTT against Atp5j2,1.01 (inactive)
13,GCAGGUCUAAAACUCUCAUTT against Sfmbt1,2.38 (active)
14,CCCGGAUGAUGGAGAUAUUTT against Mnd1,-1 (inactive)
15,GGAGAUCAACAGGAUUUUGTT against Gna15,-1.35 (inactive)
16,GGGAAUAGCAAAUAAAGCATT against Lztr1,-0.674 (inactive)
17,GGAAGUGGAGGAAAAGAAGTT against Pdcd7,-2.52 (active)
18,CGGGAUCUUAGAAGAGCAATT against Ptpre,2.6 (active)
19,GGAGUGCGGACGAUAAUACTT against Ppp1r3f,-1.97 (inactive)
20,GGAAAUAGAGGAAAGAGAATT against Rbm17,-0.235 (inactive)
21,GGGAAUUACAGCACACAAUTT against Treml4,-0.21 (inactive)
22,CCCUCGUUGAAUUAAACUUTT against Zfp385b,0.88 (inactive)
23,GGAACUUGAGGUUUUCUGGTT against Spag17,-1.89 (inactive)

row,Sequence,z-score
1,GGUUCCUCAAGAUCAUCAUTT against P2ry13,0.051 (inactive)
2,GGUGUACCAGCAUAGCUGUTT against Hps5,1.24 (inactive)
3,GGCAUAGGACUAGAAGCAGTT against Rsrc2,-1.54 (inactive)
4,GGUCCAGAUCCACCAGAUUTT against Banp,1.11 (inactive)
5,GGCCCAUUACUUGUUGACUTT against Fanci,0.378 (inactive)
6,GGAGAGUGACAUCAUCGUATT against Obsl1,-0.0139 (inactive)
7,GGAGGUUACAAUCCAUGAGTT against Anapc1,-0.951 (inactive)
8,GCUGUAAGCUACCGUCUGUTT against Panx2,1.54 (inactive)
9,GGAAUUCAUACCCUUGUUGTT against B3gnt5,-0.486 (inactive)
10,CGAGCUAACAGCAUUGCUGTT against Ajuba,0.532 (inactive)
11,GGAUACCUAGUUCUUAGUUTT against Mageb18,0.151 (inactive)
12,GGAACGAGUUUUGAAAAAATT against Creb3l3,0.073 (inactive)
13,GGAUUGCAUCUUCCUCGAATT against Olfr816,-2.27 (active)
14,CGAUUCCAACAAGAAAGUGTT against Togaram2,0.649 (inactive)
15,GGUAUUUCUUUGUGGUGCUTT against Ptch2,1.45 (inactive)
16,GGUGGAUGAUAAUGUUCUUTT against Gcnt3,0.911 (inactive)
17,GGACAAAGAGGCAAUGGGATT against Dnajb9,1.08 (inactive)
18,GGGCUCCAAUUUGCUACCATT against Grp,0.342 (inactive)
19,GGCUCUAAAACUGUCAGACTT against Scp2d1,2.25 (active)
20,GGCAGAAUGGGCUUAUGUCTT against Trabd,-2.54 (active)
21,GGAGGAAGUUGAAAAUGAATT against Myom2,0.157 (inactive)
22,GGUGCUGUGUGAGCUUUCATT against Zfp85os,-1.47 (inactive)
